Vaccinia mCherry: vaccinia inhibition (mCherry reporter); Potency, µM (titrated, usually from 36.5 µM), inactives show top-dose activity change, negative = inhibition, most hits filed as inhibitors; Vaccinia virus mCherry reporter infection, fluorescence; AID 720579; 310,000 compounds, 0.63% hits; calls by dose curve; tested in A549 cells; further: nearly all actives have a fitted effect of over 35% in size
VACV Venus inh: vaccinia inhibition (Venus reporter); Vaccinia virus Venus reporter expression, fluorescence; Potency, µM (series often up to 36.5 µM), for inactives: at the top dose activity change, negative = inhibition, hits mostly inhibitors; 330,000 compounds, 0.46% hits; AID 720580; calls by dose curve; tested in A549 cells; further: nearly all actives have a fitted effect of over 30% in size
Pf growth 48h: P. falciparum growth inhibition at 48 hours (one generation); AID 504832; P. falciparum luciferase growth in erythrocytes, 48 h; 310,000 compounds, 5.9% hits; Potency, µM (doses to about 28.7 µM), inactives show at the top dose activity change, negative = inhibition, hits mostly inhibitors
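First compound was added to culture medium, then infected red cells at 0.1% parasitemia and 2% hematocrit (final). After incubation at 37 C under 5% CO2, luciferase detection reagent was dispensed and light output recorded.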
Pf growth 96h: P. falciparum growth inhibition at 96 hours | P. falciparum luciferase reporter growth, 96 h | Potency, µM (highest dose often 28.7 µM), without a hit: at the top dose activity change, negative = inhibition, most hits filed as inhibitors | 320,000 compounds, 6.9% hits
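Readout is luminescence from an integrated firefly luciferase in P. falciparum. Red cells, 2% hematocrit and 0.05% parasitemia final, were cultured with compound through two parasite generations (96 hours) at 37 C, 5% CO2.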
AMA1-RON2 inh: disrupts binding of P. falciparum AMA1 to RON2; AID 720542; AlphaScreen AMA1-biotinylated RON2 peptide binding; 360,000 compounds, 0.2% hits; Potency, µM (doses to about 58.2 µM), for the others: at the top dose activity change, negative = inhibition, actives largely listed as inhibitors;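 further: 0% = vehicle wells and -100% = peptide control; nearly all actives have a fitted effect of over 45% in size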
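AMA1 (3D7) with his tag at 25 nM final met compounds first, then biotinylated RON2 peptide at 25 nM; detection used donor plus acceptor beads, 10 µg/mL apiece, read by AlphaScreen after 30 min at room temperature.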
* marks the source's active call; other numbers are inactive results; i = inactive; ? = inconclusive; nt = no result given; [ ] = dose if it differs, or a comment. A selection: hits, their analogues and other compounds. The true share with any hit is near 8.7%. Unless noted, the call rests on the fitted dose curve; in most records, active means well fitted curve in the direction sought with a large enough effect; inconclusive means small, poorly fitted or top-dose-only effect, or another doubt; inactive means no such curve, though single readings can be large; an effect the other way counts as inactive or inconclusive. Unless noted, on the % scale 0 is the no-effect control and ±100 the full control effect; potency means the concentration at half of the fitted maximal effect.

SMILES	Vaccinia mCherry	VACV Venus inh	Pf growth 48h	Pf growth 96h	AMA1-RON2 inh
COc1ccc(NC(=O)Nc2ccc(OC)cc2)cc1	-11%	-5%	nt	79%	-8%
S=C(Nc1cccnc1)N1CCc2ccccc21	nt	nt	10%	5.2µM*	0%
CCOC(=O)C1=C(c2ccccc2)O/C(=C(\C(=O)OC)C(F)(F)F)S1	?	-27%	nt	9.3µM*	3%
CC(C)Oc1ccc(S(=O)(=O)N2CCCCC2)cc1NC(=O)C1CSC2(C)CCC(=O)N12 (stereo not drawn)	-20%	-16%	12µM*	?	-2%
CC(C)CC(C)c1cc(N)nc2nc3ccccc3n12 (stereo not drawn)	i	-21%	10µM*	12µM*	-6%
Cc1ccc(S(=O)(=O)N2CCC(=O)N([C@H](CO)Cc3ccccc3)CC2)cc1	10%	-1%	nt	nt	2%
CC(Oc1ccc(C#N)cc1)C(=O)Nc1ccc(-n2cnnn2)cc1 (stereo not drawn)	i	-5%	4.7µM*	3.3µM*	0%
Cc1nc(-c2ccc(S(=O)(=O)Nc3ccc(S(N)(=O)=O)cc3)cc2)co1	nt	nt	-4%	10µM*	5%
Cc1cc(C)n2ncc(C(=O)NCc3cccnc3)c2n1	nt	3%	11%	2.3µM*	8%
N#CC(C#N)=C(N)/C(C#N)=C/c1ccc2[nH]ccc2c1	-4%[60.7 µM]	-8%[60.7 µM]	nt	nt	nt
COc1ccc(C=CC(=O)c2ccc(OC)c(OC)c2)cc1O	?	10µM*	nt	nt	-9%
COC(=O)C1=C(C)NC(C)=C(C(=O)OC)C1c1ccc(-c2cccc([N+](=O)[O-])c2)o1	nt	nt	?	?	-5%
O=C(C1CCCN(c2ncnc3c2nc2n3CCCCC2)C1)N1CCN(c2ccc(Cl)cc2)CC1 (stereo not drawn)	-17%	?	12µM*	-15%	-11%
COc1ccc(N(C(=O)/C=C\C(=O)Nc2ccc(Cl)cc2)C(C(=O)NCc2ccco2)c2ccc(C)cc2)cc1 (stereo not drawn)	-24%	-19%	nt	nt	nt
CCN(CC)c1ccc(S(=O)(=O)N2CCOCC2)cc1NC(=O)Cn1nc(C)c([N+](=O)[O-])c1C	nt	nt	?	12µM*	4%
CCc1ccc(/C=C/C(=O)c2c(C)cc(C)[nH]c2=O)cc1	nt	?	9.3µM*	-20%	-5%
Cc1cccc(CNC(=O)c2c3n(c(C)cc2=O)-c2ccccc2SC(c2ccsc2)C3)n1 (stereo not drawn)	i	-11%	nt	nt	nt
O=C(COc1ccc(F)cc1)Nc1ccc(S(=O)(=O)N(Cc2ccccc2)c2ccccc2)cc1	-14%	-10%	nt	nt	nt
NC(=O)c1cc(S(=O)(=O)N2CCN(c3cccc(Cl)c3)CC2)cs1	nt	nt	-10%	1.2µM*	4%
COc1ccc(-c2noc(N3CCC(C(=O)Nc4ccccc4OC)CC3)n2)cc1	-3%	-29%	?	3%	-3%
CCOC(=O)c1ccccc1NC(=O)c1c2c(nc3ccccc13)C(=O)N(C1CCCCC1)C2	-3%	3%	nt	nt	nt
O=C(N/N=C/c1ccc(O)c(Br)c1)c1cc2c(ccc3ccccc32)o1	nt	nt	?	?	15%
O=C(Nc1cccc(OCc2cc(=O)n3ccccc3n2)c1)c1ccccc1Br	i	-9%	nt	nt	nt
COc1ccc2c(c1)C(NC(=O)C(F)(F)F)CC2=O (stereo not drawn)	nt	nt	23%	11%	4%
COC(=O)[C@@]1(Cc2ccc(F)cc2)[C@H]2c3cc(C(=O)N4CCCC4)n(CCc4c[nH]c5ccc(OC)cc45)c3C[C@H]2CN1C(=O)c1ccccc1	nt	nt	?	1µM*	nt
SMILES	Vaccinia mCherry	VACV Venus inh	Pf growth 48h	Pf growth 96h	AMA1-RON2 inh
Cc1ccccc1S(=O)(=O)Cc1ccc(C(=O)NCCCN2CCCC(C)C2)o1 (stereo not drawn)	nt	nt	-2%	2.3µM*	9%
CC1CC(C)CN(CCCNC(=O)CCNC(=O)Cn2cnc3ccccc3c2=O)C1 (stereo not drawn)	-21%	-2%	13%	-5%	10%
CCOc1ccc(CCNC(=O)C2Cc3ccccc3N2C(=O)CC)cc1OCC (stereo not drawn)	-3%	4%	nt	nt	nt
O=C(CSc1n[nH]c(-c2cccnc2)n1)Nc1ccccc1	nt	-8%	-21%	?	-1%
COC(=O)/C(=C(/F)Sc1cc(C)c(O)c(C)c1)C(F)(F)F	nt	nt	9.3µM*	nt	7%
CN(C)S(=O)(=O)c1cccc(NC(=O)CC23CC4CC(CC(C4)C2)C3)c1	-8%	-3%	15µM*	?	-10%

Assay outcomes (PubChem BioAssay)
